Bioassay records from PubChem.
An excerpt weighted towards active compounds, which were near 3.3% of everything screened.
RE007 growth inh – less growth of the S. pombe RE007 Vpr strain; S. pombe RE007 Vpr strain, BacTiter-Glo ATP luminescence, 24 h; 360,000 tested, 0.21% active; Potency, µM (titrated, usually from 92.2 µM), without a hit: top-dose activity change, negative = less growth, usual class: inhibitors; AID 651644; active = well fitted falling curve with a large enough effect; inconclusive = small, poorly fitted or top-dose-only effect; inactive = no such curve, though single readings can be large or run the other way; also: % is scaled to controls: 0 for no effect and ±100 for the full control effect; nearly all actives have a fitted effect of over 50% in size
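Fission yeast strain RE007, carrying one chromosomally integrated HIV-1 vpr copy, was seeded at OD 0.01 in PMG+AL medium with 23 nL pinned compound. After 24 h at 30 °C and 99% humidity, viability was read by BacTiter-Glo luminescence.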
LmPK inh – blocks Leishmania mexicana pyruvate kinase activity; purified LmPK, Kinase-Glo ATP luminescence, 1 h; Potency, µM (doses to about 57.5 µM), without a hit: at the highest dose activity change, negative = inhibition, usual class: inhibitors; 290,000 tested, 0.37% active; AID 1721; also: % is scaled to controls: 0 for no effect and ±100 for the full control effect
Target sequence (Q27686 whole entry, looked up): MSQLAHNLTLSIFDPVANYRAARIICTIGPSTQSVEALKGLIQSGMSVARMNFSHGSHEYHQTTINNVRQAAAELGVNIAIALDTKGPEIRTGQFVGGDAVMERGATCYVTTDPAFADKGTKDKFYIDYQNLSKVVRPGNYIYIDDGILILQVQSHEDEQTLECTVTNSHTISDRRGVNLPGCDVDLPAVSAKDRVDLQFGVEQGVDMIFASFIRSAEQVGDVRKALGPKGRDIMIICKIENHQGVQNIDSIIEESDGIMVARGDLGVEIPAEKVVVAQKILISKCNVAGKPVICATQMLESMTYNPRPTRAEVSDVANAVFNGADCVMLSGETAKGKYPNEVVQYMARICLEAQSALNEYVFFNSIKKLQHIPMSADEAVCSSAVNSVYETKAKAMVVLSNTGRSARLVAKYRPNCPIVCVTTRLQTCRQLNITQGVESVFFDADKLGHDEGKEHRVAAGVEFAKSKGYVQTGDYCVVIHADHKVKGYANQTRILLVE
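ATP generated from ADP (0.1 mM) and PEP (0.5 mM) by 0.1 nM LmPK over 1 h at room temperature (pH 7.2 imidazole buffer) was detected by coupled luciferase luminescence. Values were normalized to uninhibited and no-enzyme wells.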
NS1 function inh – inhibitors of influenza NS1 protein function | Potency, µM (titrated, usually from 46.1 µM), inactives show at the top dose activity, positive = more growth | 270,000 tested, 0.4% active | AID 2326; calls by dose curve; also: actives are rising curves; nearly all actives have a fitted effect of over 50% in size
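Compounds were scored for reversing the slow growth caused by influenza A NS1 in S. cerevisiae, measured by optical density at 600 nm. Assay medium contained 2% galactose at pH 6.0; NS1-free yeast of the same strain were the positive control.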
SARS PLP yeast – SARS-CoV PLP inhibition in yeast; Potency, µM (titrated, usually from 32.9 µM), for the others: at the highest dose activity, positive = growth rescue, hits mostly activators; S. cerevisiae expressing SARS-CoV PLpro, growth rescue; 330,000 tested, 0.19% active; calls by dose curve; also: 0% is about no effect; nearly all actives have a fitted effect of over 55% in size
TbPYK inhibitor – inhibitors of Trypanosoma brucei pyruvate kinase | AID 624173 | TbPYK enzyme, Kinase-Glo Plus ATP luminescence, 45 min | Q57TT1 | 410,000 tested, 0.12% active | Potency, µM (titrated, usually from 76.8 µM), inactives show at the highest dose activity, negative = inhibition, most hits filed as inhibitors; also: % is scaled to controls: 0 for no effect and ±100 for the full control effect; nearly all actives have a fitted effect of over 50% in size
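ADP (130 uM final) triggers the TbPYK reaction after compound addition; incubation is 45 min at room temperature. Kinase-Glo Plus is then added and luminescence imaged. Normalized data are fitted to concentration-effect curves.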
Sm TGR inh – blocks Schistosoma mansoni thioredoxin glutathione reductase. Q962Y6. purified TGR, DTNB reduction, TNB absorbance 405 nm. Potency, µM (doses to about 114 µM), for the others: at the highest dose activity change, negative = inhibition, hits mostly inhibitors. 360,000 tested, 3% active; also: % is scaled to controls: 0 for no effect and ±100 for the full control effect; nearly all actives have a fitted effect of over 60% in size
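TGR 20 nM + NADPH 100 uM (dispensed conc.), cpd preinc 15 min RT; start with NADPH (500 uM addition) then DTNB (15 mM addition). Kinetic TNB absorbance, 405 nm filter. Four-parameter Hill fit across titration.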
* = called active by the depositor; ? = inconclusive; / = not tested or not shown; [ ] = another dose, or the depositor's remark. Unless noted, calls follow the shape of the dose curve; as a rule, active = well fitted curve in the direction sought with a large enough effect; inconclusive = small, poorly fitted or top-dose-only effect, or another doubt; inactive = no such curve, though single readings can be large; an effect the other way counts as inactive or inconclusive. Potency is read from the fitted curve at half-maximal effect.

SMILES	RE007 growth inh	LmPK inh	NS1 function inh	SARS PLP yeast	TbPYK inhibitor	Sm TGR inh
CCOC(=O)Nc1ccc(Oc2ccccc2)cc1	11.9%	-0.4%	-29.5%	-12.1%	-4.3%	18.2%
COC(=O)C1=C(C)N(Cc2ccccc2)C(=NCc2ccco2)N[C@H]1c1ccc(Br)cc1	/	-8.5%	-14.8%	/	/	/
CC(=O)c1ccc2noc(-c3ccc(Cl)cc3)c2c1	3.3%	8.0%	/	-1.6%	-2.2%	28.2µM*
COC(=O)C1=C(C)N(Cc2ccc(OC)cc2)C(=O)/C1=C\c1ccco1	-27.0%	2.3%	-3.6%	0.4%	-4.4%	12.6µM*
CCOc1ccccc1NC(=O)Nc1cccc(S(N)(=O)=O)c1	-1.4%	4.5%	-3.0%	2.3%	0.4%	-1.4%
Cc1ccc(NC(=O)Nc2nnc(-c3ccccc3)o2)cc1	-15.2%	0.9%	-10.8%	0.7%	-2.8%	12.5%
O=C(Cc1ccc(Cl)cc1)NCCc1c[nH]c2ccccc12	-6.0%	/	/	/	3.7%	/
CC(=O)c1ccc(-n2c(CCC(=O)O)ccc2-c2ccc(C)cc2)cc1	7.3%	-1.4%	0.4%	1.2%	-3.9%	17.8µM*
Cc1ccc(N=Cc2c(C)[nH]n(-c3nc4ccccc4[nH]3)c2=O)cc1	3.16µM*	25.1µM*	-3.7%	-72.4%	?	-2.1%
N=C(N)SCc1ccc(Cl)c2ccccc12 (tested in a mixture with another compound)	/	/	-46.7%	/	/	/
O=S(=O)(NCCc1ccccc1)c1cccc(S(=O)(=O)N2CCOCC2)c1	6.0%	4.3%	-7.2%	1.4%	-0.8%	35.5µM*
CCOC(=O)N1CCC(NC(=O)CS(=O)(=O)Cc2nc(-c3cccc(Cl)c3)oc2C)CC1	-0.5%	6.6%	-4.1%	2.5%	3.2%	35.5µM*
Cc1nn2c(=O)cc(COC(=O)c3ccccc3NC(=O)c3cccs3)nc2s1	/	/	/	/	-2.5%	-6.1%
CCC1=C[C@@H]2CN(C1)Cc1c([nH]c3ccccc13)[C@@](C(=O)OC)(c1cc3c(cc1OC)N(C)[C@@H]1[C@@](O)(C(=O)OC)[C@H](OC(C)=O)[C@]4(CC)C=CCN5CC[C@]31[C@@H]54)C2	/	/	/	/	-13.4%	/
NCC1CCC(N)C(O[C@@H]2C(O)[C@H](O[C@H]3OC(CO)C(O)C(N)C3O)[C@@H](N)C[C@H]2N)O1 (stereo partly specified)	/	/	/	/	0.5%	/
CCCCNC(=O)c1nc(C2CCN(S(=O)(=O)c3ccc(C(F)(F)F)cc3)CC2)oc1-c1ccccc1	-5.8%	/	/	/	/	/
CCOc1ccc(N(CC)S(=O)(=O)N2CCCC(C(=O)Nc3ccc(NC(C)=O)cc3)C2)cc1 (stereo unspecified)	/	/	/	/	-2.4%	-0.6%
C=CCSc1nnc2c(n1)OC=Nc1ccccc1-2	?	25.1µM*	-74.8%	-5.6%	-3.3%	?
O=C(NCc1ccccc1Cl)c1cc2c(s1)-c1ccc(Cl)cc1SC2	/	/	/	/	-9.4%	-9.6%
OCCN(CCO)c1ncnc2c1sc1nc(N3CCOCC3)c3c(c12)CCCC3	-14.5%	3.2%	-71.7%	0.3%	1.6%	-1.6%
COc1cc(OC)c(NC(=O)/C=C/C(=O)O)cc1Cl	-4.1%	5.0%	7.5%	-0.7%	-2.5%	50.1µM*
CC1CN(C(C)C(=O)NNC(=O)c2ccc(F)cc2)CC(C)O1 (stereo unspecified)	-12.8%	/	/	1.5%	-3.8%	/
Cc1cccc(C(=O)NNC(=O)c2ccc(F)cc2)c1	-13.8%	-1.4%	-2.5%	7.2%	4.4%	7.94µM*
Oc1ccc(Cl)cc1-c1cc(-c2ccco2)[nH]n1	?	5.2%	-230.2%	-36.3%	-15.7%	44.7µM*
O=C(NC(N1CCOCC1)C(Cl)(Cl)Cl)c1ccccc1Cl (stereo unspecified)	8.2%	-0.3%	/	0.4%	-1.0%	20µM*
SMILES	RE007 growth inh	LmPK inh	NS1 function inh	SARS PLP yeast	TbPYK inhibitor	Sm TGR inh
COc1cc(CN(C(=O)Nc2cccc(Cl)c2)c2ccccn2)cc(OC)c1OC	/	/	/	/	0.6%	6.6%
CCOC(=O)N1CCC(N2CCN(Cc3ccc(C)o3)C(CCO)C2)CC1 (stereo unspecified)	-10.1%	0.1%	1.4%	0.0%	-5.2%	-7.3%
O=C(Nc1cccc(F)c1)C1CCN(c2nc3ccccc3[nH]2)CC1	/	/	/	/	-0.5%[15.4 µM]	3.3%
COc1ccc(NC(=O)Cn2c(=O)oc3cc(S(=O)(=O)NCc4ccccc4)ccc32)c(OC)c1	/	/	/	/	-8.4%[15.4 µM]	2.9%
CCOC(=O)C1=C(C)N=c2s/c(=C3\C(=O)Nc4ccccc43)c(=O)n2C1c1ccc2c(c1)OCO2 (stereo unspecified)	12.6%	-3.6%	?	6.5%	-16.5%	3.98µM*
O=[N+]([O-])c1ccc(O)c(/C=N/Nc2nc3ccccc3[nH]2)c1	50.1%	-0.3%	1.5%	11.2µM*	-6.6%	3.6%
CC(C)[n+]1ccn(C2=C([O-])c3ccccc3C(=O)/C2=N\S(=O)(=O)c2ccccc2)c1	3.9%	-3.5%	3.0%	-0.1%	1.0%	44.7µM*
CC(C)c1nc2ccc(C(=O)NCc3ccc(F)cc3)cc2o1	/	/	/	/	-0.5%	1.1%
CCCCn1c(O)c(C(C)=NCCN2CCCCC2)c(=O)[nH]c1=O	3.8%	-5.2%	-5.6%	-0.7%	1.4%	?
O=P(O)(O)OC(Cn1cncn1)(Cn1cncn1)c1ccc(F)cc1F	/	/	/	/	3.0%	/
COc1ccc(-n2c(N)c(C(=O)NCc3ccco3)c3nc4ccccc4nc32)cc1	0.2%	5.3%	18.4%	4.6%	1.8%	44.7µM*
CSC1=NS(=O)(=O)c2c(C)nn(C)c2S1	-6.3%	29.5%	-0.6%	1.2%	2.51µM*	?
Cc1cccc(CNC(=O)Cn2c(-c3cccs3)cc3ccccc32)c1	/	/	/	/	7.8%	-4.7%
Cc1ccc2c(c1)c1c3n2CCN(C(=O)CCl)C3CCC1 (stereo unspecified)	8.4%	0.4%	-24.8%	7.1%	-0.4%	22.4µM*
CCOC(=O)N1CCN(Cc2nc3ccc([N+](=O)[O-])cc3c(=O)n2-c2ccc(OC)cc2OC)CC1	1.2%	3.1%	-5.9%	4.6%	0.1%	39.8µM*
CCCCn1c(SCC(=O)NCc2ccco2)nc2ccc(N3CCOCC3)cc2c1=O	-0.3%	1.6%	-31.0%	-1.8%	19.2%	28.2µM*
COc1ccc(C)cc1-n1c(C)cc(C=O)c1C	1.2%	6.1%	3.9%	-0.3%	1.4%	6.0%
O=C(NC1CCSc2ccccc21)c1ccc(F)c(S(=O)(=O)N2CCOCC2)c1 (stereo unspecified)	5.3%	-5.8%	1.0%	1.0%	1.8%	39.8µM*
Cc1[nH]c(=O)c(C(=O)/C=C/c2ccccc2F)c2c1CCCC2	2.2%	2.1%	6.7%	2.3%	5.9%	100µM*
